ALDH1A1 inh – qHTS Assay for Inhibitors of Aldehyde Dehydrogenase 1 (ALDH1A1); Potency, µM (series often up to 75.3 µM), without a hit: at the highest dose activity, negative = inhibition, most hits filed as inhibitors; Aldehyde dehydrogenase 1A1 (Homo sapiens), P00352; AID 1030, 2008; 220,000 compounds, 7.3% hits; Purified ALDH1A1, NADH fluorescence, propionaldehyde substrate; active = well fitted inhibition curve with a large enough effect, not every such curve was filed as active; inconclusive = small, poorly fitted or top-dose-only effect, or another doubt; inactive = no such curve, though single readings can be large or run the other way;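 note: potency is the fitted concentration of half-maximal effect; plate controls were no enzyme wells and a reference inhibitor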
HPGD block – qHTS Assay for Inhibitors of HPGD (15-Hydroxyprostaglandin Dehydrogenase); 150,000 compounds, 4.3% hits; purified HPGD, NADH fluorescence kinetic, PGE2 substrate; Potency, µM, for the others: top-dose activity change, negative = inhibition, most hits filed as inhibitors; active = well fitted inhibition curve with a large enough effect, not every such curve was filed as active; inconclusive = small, poorly fitted or top-dose-only effect, or another doubt; inactive = no such curve, though single readings can be large or run the other way; note: potency is the fitted concentration of half-maximal effect; % is set by controls: 0 for no effect and ±100 for the full control effect
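20 nM HPGD preincubated 15 min at room temperature with compound in 50 mM Tris-HCl pH 8, 0.01% Tween 20. Started with 1 mM NAD+ and 30 uM prostaglandin E2; NADH fluorescence (360/450 nm) read 5 times over 30-s intervals, last minus first.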
CBFb RUNX1 block – qHTS Assay for Compounds Blocking the Interaction Between CBF-beta and RUNX1 for the Treatment of Acute Myeloid Leukemia. AlphaScreen CBFb-His/RUNX1-biotin binding, biochemical. Potency, µM (doses to about 59.8 µM), for the others: at the highest dose activity, negative = inhibition, most hits filed as inhibitors. 230,000 tested, under 10 active. AID 1477, 2009; note: % of control where 0% means no effect
Target sequence (Q01196 whole entry, looked up): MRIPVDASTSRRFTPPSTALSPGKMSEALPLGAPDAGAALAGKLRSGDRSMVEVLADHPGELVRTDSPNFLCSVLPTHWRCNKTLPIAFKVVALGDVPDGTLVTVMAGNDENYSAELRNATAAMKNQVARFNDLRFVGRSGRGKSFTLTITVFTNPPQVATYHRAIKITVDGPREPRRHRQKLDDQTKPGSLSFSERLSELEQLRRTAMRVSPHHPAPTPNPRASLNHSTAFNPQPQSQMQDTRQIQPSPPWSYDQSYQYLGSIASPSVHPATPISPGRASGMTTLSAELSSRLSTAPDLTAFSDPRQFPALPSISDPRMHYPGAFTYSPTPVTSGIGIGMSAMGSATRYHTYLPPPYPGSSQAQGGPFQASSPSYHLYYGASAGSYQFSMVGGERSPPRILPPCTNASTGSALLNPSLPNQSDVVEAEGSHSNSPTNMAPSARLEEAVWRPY
Target sequence (Q13951 whole entry, looked up): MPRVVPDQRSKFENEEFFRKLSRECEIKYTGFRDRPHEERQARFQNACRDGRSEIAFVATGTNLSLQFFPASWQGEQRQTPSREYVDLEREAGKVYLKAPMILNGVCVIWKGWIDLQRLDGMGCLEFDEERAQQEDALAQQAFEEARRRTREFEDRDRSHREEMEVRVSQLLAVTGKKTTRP
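AlphaScreen proximity signal reports loss of binding between His-tagged CBF-beta and biotin-labelled RUNX1, each at 30 nM. Proteins are pre-associated for 20 minutes, compounds added for 15 minutes, then beads for 90 minutes, all at ambient temperature.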
HTT ATP protect – qHTS Multiplex Assay to Identify Dual Action Probes in a Cell Model of Huntington: Cytoprotection (ATP); PC12 HTT-Q103 induced, cytoprotection, ATP luminescence, 40 h; Potency, µM (doses to about 56.4 µM), inactives show cytoprotection (ATP increase), most hits filed as activators; 230,000 compounds, 0.14% hits; AID 1471, 2008; note: potency is the fitted concentration of half-maximal effect; % of control where 0% means no effect; nearly all actives have a fitted effect of over 45% in size
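Readout: ATPlite luminescence (ATP level). Model: stable PC12, inducible Htt exon1 Q103-GFP. Inducer: tebufenozide, 100 nM final. Compounds: dose series. No G418 in medium.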
PNC assembly inh – High Content Assay for Compounds that inhibit the Assembly of the Perinucleolar Compartment | activity change (PNC), negative = inhibition, % at 10 µM | PC3M PTB-GFP, PNC prevalence imaging, 16 h; active compounds read low | 140,000 compounds, 3.1% hits;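 active = readout at or below -70, meaning at least 70% loss of cells showing the perinucleolar compartment, a nuclear body marking cancer cells; inconclusive = readout between -30 and a set limit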;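 note: plate controls were DMSO wells for no effect and camptothecin positive control wells for full effect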
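Read-out is percentage of cells bearing a perinucleolar compartment, from automated 20x imaging of fixed, Hoechst-stained PC3M PTB-GFP cells. Cells were seeded 4 h, then exposed 16 h to compound (23 nl of library stock) in duplicate plates.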
HttQ103 aggreg – qHTS Multiplex Assay to Identify Dual Action Probes in a Cell Model of Huntington: Aggregate Formation (GFP). 220,000 compounds, 1.1% hits. Potency, µM (series often up to 46.1 µM), without a hit: at the highest dose activity change, negative = inhibition, most hits filed as inhibitors. AID 1688, 2009. PC12 HttQ103-GFP aggregates, Acumen cytometry, 40 h; note: potency is the fitted concentration of half-maximal effect; % is set by controls: 0 for no effect and ±100 for the full control effect; nearly all actives have a fitted effect of over 60% in size
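PC12/HTTQ103-GFP, ecdysone-inducible; teb 100 nM; cpd qHTS titration; GFP aggregates read on laser cytometer, Ex 488/Em 500-530 nm.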
* hit, by the source's call; [ ] = another dose, or the depositor's remark. Most compounds without a hit are left out; they make up all but 11% or so of the library. Unless noted, calls come from the whole dose curve; as a rule, active = well fitted curve in the direction sought with a large enough effect; inconclusive = small, poorly fitted or top-dose-only effect, or another doubt; inactive = no such curve, though single readings can be large; an effect the other way counts as inactive or inconclusive.

Results for N#CC1=C(S)N(c2ccc(F)cc2)C2(CCCCC2)NC1=O ?
ALDH1A1 inh: -2.3%; CBFb RUNX1 block: 4.2%; HTT ATP protect: -42.4%; HttQ103 aggreg: 10.7%

Results for CC(C)=CCc1c(O)cc2oc(C)cc(=O)c2c1O ?
ALDH1A1 inh: -2.5%; HPGD block: 4.47µM*; CBFb RUNX1 block: 14.3%; HTT ATP protect: -163.0%

How did O=C(O)CC12CSc3[nH]c(=O)sc3C1c1ccccc1OC2=O (configuration not stated) do in these assays?
ALDH1A1 inh: inconclusive; HPGD block: inconclusive; CBFb RUNX1 block: 3.9%; HTT ATP protect: -0.7%; PNC assembly inh: -83.6*

What do the screens show for `COc1ccccc1NC(=O)N1c2ccc(F)cc2CCC1C` (configuration not stated)?
ALDH1A1 inh: 22.4µM*; HPGD block: -5.1%; CBFb RUNX1 block: inconclusive; HTT ATP protect: 5.3%; PNC assembly inh: 11.4; HttQ103 aggreg: inconclusive

How did CC(C)NC(=S)N/N=C/c1ccc(N2CCOCC2)cc1 do in these assays?
ALDH1A1 inh: inconclusive; HPGD block: inconclusive; CBFb RUNX1 block: -1.6%; HTT ATP protect: -2.4%[1.9 µM]; PNC assembly inh: -12.3; HttQ103 aggreg: 7.1%

Results for COc1ccc(CC(=O)Nn2c(-c3ccccc3)nc3ccccc3c2=O)cc1 ?
ALDH1A1 inh: 1µM*; HPGD block: -1.3%; CBFb RUNX1 block: -1.9%; HTT ATP protect: 18.3%[10 µM]; PNC assembly inh: inconclusive; HttQ103 aggreg: 17.1%

How did CCOC(=O)/C(C#N)=C1\CCCN1CC(N)=S do in these assays?
ALDH1A1 inh: 20µM*; HPGD block: inconclusive; CBFb RUNX1 block: inconclusive; PNC assembly inh: -7.6; HttQ103 aggreg: -22.1%

Results for Cc1ccccc1NC(=S)NNC(=O)c1csc2c1CCC(C)C2 (configuration not stated) ?
ALDH1A1 inh: 20µM*; HPGD block: -8.2%; CBFb RUNX1 block: -0.9%; HTT ATP protect: -53.4%; PNC assembly inh: inconclusive; HttQ103 aggreg: inconclusive

What do the screens show for `COC(=O)CC/C(O)=C1\C(=O)CC(C)(C)CC1=NCCc1nc2ccccc2[nH]1`?
ALDH1A1 inh: 15.6%; CBFb RUNX1 block: 8.4%; HTT ATP protect: -33.3%; HttQ103 aggreg: -7.2%

What do the screens show for `CC(=O)N1CCC2(CCCN(C(=O)Nc3cccc(F)c3)C2)CC1`?
ALDH1A1 inh: 7.0%; HPGD block: -2.7%; HTT ATP protect: -5.0%

How did CC(C)c1ccc2nc3sc(C(=O)N4CCc5ccccc5C4)c(N)c3cc2c1 do in these assays?
ALDH1A1 inh: -14.7%; HPGD block: 15.8µM*; CBFb RUNX1 block: 24.5%; HTT ATP protect: -18.5%; PNC assembly inh: 55.9; HttQ103 aggreg: -4.4%

Results for COc1cccc(CN(Cc2cccnc2)S(=O)(=O)c2ccc(-n3cnnn3)c(C)c2)c1 ?
ALDH1A1 inh: 25.1µM*; HPGD block: -17.5%; CBFb RUNX1 block: 0.8%; HTT ATP protect: -16.5%; PNC assembly inh: 35.2; HttQ103 aggreg: 1.0%

What do the screens show for `CC(C)CCNC(=O)C(c1ccco1)N(Cc1ccccc1)C(=O)c1snc(C(N)=O)c1N` (configuration not stated)?
ALDH1A1 inh: inconclusive; HPGD block: -9.1%; CBFb RUNX1 block: -1.9%; HTT ATP protect: -5.4%; PNC assembly inh: -123.3*; HttQ103 aggreg: 28.8%

Results for O=C(NCCO)c1cc2cc(Cl)cc(Cl)c2oc1=O ?
ALDH1A1 inh: inconclusive; CBFb RUNX1 block: 3.9%; HTT ATP protect: -46.5%; HttQ103 aggreg: 1.1%

How did O=C(CN1CCN(Cc2ccccc2)CC1)N=Nc1c(O)[nH]c2ccccc12 do in these assays?
ALDH1A1 inh: 10.9%; HPGD block: -4.9%; CBFb RUNX1 block: 3.5%; HTT ATP protect: 10.3%[10 µM]; PNC assembly inh: -14.4; HttQ103 aggreg: 9.3%

How did NNC(=O)C(Cc1ccccc1)NC(=O)OCc1ccccc1 (configuration not stated) do in these assays?
ALDH1A1 inh: inconclusive; CBFb RUNX1 block: -2.4%; HTT ATP protect: -11.9%[10 µM]; HttQ103 aggreg: 6.0%[9.22 µM]

High-throughput results as filed in PubChem.
